According to PubChem BioAssay AID720519 (National Center for Advancing Translational Sciences (NCATS), 2013):
Results filed as inconclusive are left out. A number with no mark means an inactive call. The source made the active and inactive calls. Calls follow the shape of the dose curve; as a rule, active = well fitted activation curve with a large enough effect; inconclusive = small, poorly fitted or top-dose-only effect; inactive = flat fitted curve, though single readings scatter.

Assay: qHTS for Inhibitors of Cell Surface uPA Generation: Confirmatory Assay for Cherry-picked Compounds; as to inhibition: 0% is about no effect
Settings: cell surface uPA activity generation, qHTS confirmation; series mostly up to 115 µM; inhibition: at the top concentration
Method in brief: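 RAW 264.7 cells at 4000/well, incubated overnight, then treated with compounds. After 24 h at 37 C, viability was read by ATPlite luminescence. An increase in signal indicates blocked uPA-dependent LF entry.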
Potency is read from the fitted curve at half-maximal effect.

SMILES	inhibition	Potency
O=C(CN1CCCC1)Nc1cccc(Cl)c1Cl	1.68%	
CCOC(=O)[C@H]1[C@H]2COc3ccc(Br)cc3[C@@H]2N2C(=O)c3c(C)cc(C)cc3NC(=O)[C@@]12C	1.05%	
CCCOC(=O)CSC1=C(C#N)C(c2ccccc2Cl)CC(=O)N1 (centres undefined)	-3.31%	
O=C(NCCCn1ccnc1)C(=O)NCC(c1cccnc1)N1CCN(c2ccc(F)cc2)CC1 (centres undefined)	-0.766%	
CCCNC(=O)C1CCC(CNS(=O)(=O)c2ccc3c(c2)CC(C)N3C(C)=O)CC1 (centres undefined)	-0.644%	
COc1cccc(CNC(=O)C2CCCN(S(=O)(=O)c3ccc4c(c3)C(C)(C)C(=O)N4C)C2)c1 (centres undefined)	-0.161%	
CCC(=O)N1CCC(NC(=O)Nc2ccc(OC(F)(F)F)cc2)CC1	-0.395%	
CN(C)S(=O)(=O)c1cccc(C(=O)OCC(=O)NCc2ccc3c(c2)OCO3)c1	-1.01%	
CC1CC(C)(C)Nc2ccc(N=O)cc21 (centres undefined)	-3.61%	
O=C(C1CCN(c2nnc(N3CCCC3=O)s2)CC1)N1CCN(c2cccc(C(F)(F)F)c2)CC1	-2.97%	
C=CCN1C=C2C(=O)C(C)(OC(=O)c3cnc4ccccc4n3)C(=O)C=C2C=C1/C=C/COC (centres undefined)	-0.841%	
O=C(COc1ccccc1F)NCC(c1ccc(F)cc1)N1CCOCC1 (centres undefined)	-0.649%	
COc1ccccc1CCNC(=O)C(=O)NCC1OCCN1S(=O)(=O)c1ccc(OC)c(OC)c1 (centres undefined)	-1.7%	
COc1cccc(C2CC(c3ccc(C)cc3)n3ncnc3N2)c1 (centres undefined)	0.338%	
Cc1ccc(-n2ncc(C(=O)NC3CC3)c2C2CCN(C(=O)OC(C)(C)C)CC2)cc1	-1.31%	
CC1(NC(=O)CSc2nnc(-c3c[nH]c4ccccc34)n2C2CC2)CCS(=O)(=O)C1 (centres undefined)	1.13%	
CN(CC(=O)N(C)CC(=O)Nc1c(Cl)cccc1Cl)Cc1ccccc1F	0.804%	
CC(C)CN(C(=O)CN1CCC(C)CC1)c1c(N)n(CC(C)C)c(=O)[nH]c1=O	0.626%	
O=C(Nc1c(C(=O)O)oc2ccc(Br)cc12)c1ccccc1	-3.83%	
CNC(=O)[C@@H]1CCC(=O)N1	-2.39%	

SMILES	inhibition	Potency
Cc1cc2c(cc1S(=O)(=O)Nc1ccc(F)cc1)n(C)c(=O)c(=O)n2C	-1.34%	
C=CC1=C(C(=O)O)N2C(=O)[C@@H](NC(=O)/C(=N\O)c3csc(N)n3)[C@H]2SC1 (stereo in doubt)	1.1%	
COc1ccccc1C(=O)Nc1cccc(C(=O)c2ccccc2)c1	-2.99%	
CCC(=O)Nc1nc(-c2cc([N+](=O)[O-])cs2)cs1	-0.373%	
C=CCc1cc(S(=O)(=O)c2ccc(O)c(CC=C)c2)ccc1O	3.72%	
NC(=O)c1cc2c3ccccc3ccn2c1-c1ccccc1	-2.64%	
Cc1ccc2cc(C=O)c(Cl)nc2c1	-1.38%	
CCC1Nc2ncnc(N3CCCCC3)c2N(Cc2ccc(Cl)cc2)C1=O (centres undefined)	-0.906%	
Cc1cc(=O)[nH]c2c(C)cc(S(=O)(=O)Nc3ccc(O)cc3)cc12	-1.83%	
Nc1nc2ccc(Br)cc2o1	-2.31%	
CCN(CC)CC(=O)Nc1sc2c(c1C(=O)c1ccccc1OC)CCC2		10.4 µM (active)
CCC(C)C(NC(=O)c1ccccc1)C(=O)Nc1ccc(S(=O)(=O)Nc2cc(C)nc(C)n2)cc1 (centres undefined)	-2.37%	
O=S(=O)(NCC(c1cccnc1)N1CCOCC1)c1ccccc1 (centres undefined)	-1.68%	
COCCCN1CC23C=CC(O2)C(C(=O)O)C3C1=O (centres undefined)	-1.65%	
Cc1ccc(S(=O)(=O)Nc2nc(C)cc(N/N=C/c3ccc(O)cc3)n2)cc1	-3.07%	
COC(=O)c1ccc(N2CCN(c3ccccc3)CC2)c(NC(=O)C2CC2)c1	-2.04%	
CCOc1ccc(-c2n[nH]c(=S)n2Cc2ccccc2)cc1	-0.435%	
CCOC(=O)c1c(NC(=O)CC2SC(N)=NC2=O)sc2c1CCC(C)C2 (centres undefined)	-2.04%	
CCOC(=O)C1=C(C)NC(C)=C(C(=O)OCC)C1C(=O)OCC(=O)NCCc1ccccc1		9.27 µM (active)
